# From paper PMC11062922 (Nature Chemical Biology, 2023)
# Read-outs that look alike come from different tables or passages of the source.
# Tests used:
# Design in all cases: species or system human, MV4-11 + K-562 + COLO205 + SK-N-BE2 + OVCAR-8
# ACVR2B = settings: read-out: apparent Kd, n = 1
# BCR = settings: read-out: apparent Kd; compound concentrations: 100 nM and 1000 nM (sheet 'Samples'), CATDS: 0.117591173693898; n = 1
# EPHA1 = settings: read-out: apparent Kd; compound concentrations: 100 nM and 1000 nM (sheet 'Samples'), CATDS: 0.1160485900451; n = 1
# GAK = settings: read-out: apparent Kd; compound concentrations: 100 nM and 1000 nM (sheet 'Samples'), CATDS: 9.8647992016736893E-2; n = 1
# JAK2 = settings: read-out: apparent Kd; compound concentrations: 100 nM and 1000 nM (sheet 'Samples'), CATDS: 0.147380455866959; n = 1
# RET = settings: read-out: apparent Kd; compound concentrations: 100 nM and 1000 nM (sheet 'Samples'), CATDS: 0.12743524996908201; n = 1
# RIPK2 = settings: read-out: apparent Kd, n = 1
# RIPK3 = settings: read-out: apparent Kd; compound concentrations: 100 nM and 1000 nM (sheet 'Samples'), CATDS: 8.1688105237549893E-2; n = 1
# SIK2 = settings: read-out: apparent Kd; compound concentrations: 100 nM and 1000 nM (sheet 'Samples'), CATDS: 9.6722651513250199E-2; n = 1
# ACVR1 = settings: read-out: apparent Kd; compound concentrations:100 nM and 1000 nM (sheet 'Samples'); n = 1
# BMPR1A = settings: read-out: apparent Kd; compound concentrations:100 nM and 1000 nM (sheet 'Samples'); n = 1
# CDK6 = settings: read-out: apparent Kd; compound concentrations:100 nM and 1000 nM (sheet 'Samples'); n = 1
# MAP2K2 = settings: read-out: apparent Kd; compound concentrations:100 nM and 1000 nM (sheet 'Samples'); n = 1
# MAP2K5 = settings: read-out: apparent Kd; compound concentrations:100 nM and 1000 nM (sheet 'Samples'); n = 1
# NNT = settings: read-out: apparent Kd; compound concentrations:100 nM and 1000 nM (sheet 'Samples'); n = 1
# NQO1 = settings: read-out: apparent Kd; compound concentrations:100 nM and 1000 nM (sheet 'Samples'); n = 1
# PDGFRB = settings: read-out: apparent Kd; compound concentrations:100 nM and 1000 nM (sheet 'Samples'); n = 1
# PRKCI = settings: read-out: apparent Kd; compound concentrations:100 nM and 1000 nM (sheet 'Samples'); n = 1
# PRKCZ = settings: read-out: apparent Kd; compound concentrations:100 nM and 1000 nM (sheet 'Samples'); n = 1
# PTK6 = settings: read-out: apparent Kd; compound concentrations:100 nM and 1000 nM (sheet 'Samples'); n = 1
# RIOK2 = settings: read-out: apparent Kd; compound concentrations:100 nM and 1000 nM (sheet 'Samples'); n = 1
# TESK2 = settings: read-out: apparent Kd; compound concentrations:100 nM and 1000 nM (sheet 'Samples'); n = 1
# TNIK = settings: read-out: apparent Kd; compound concentrations:100 nM and 1000 nM (sheet 'Samples'); n = 1
# TP53RK = settings: read-out: apparent Kd; compound concentrations:100 nM and 1000 nM (sheet 'Samples'); n = 1
# [1] = compound concentrations:100 nM and 1000 nM (sheet 'Samples')
structure (smiles),measurement,setting,value
Fc1cc(Cl)ccc1Nc1ccnc2cc(-c3ccc(CN4CCSCC4)o3)ccc12 [GW560106X],potency estimated from few doses,"ACVR2B; compound concentrations: 100 nM and 1000 nM (sheet 'Samples'), CATDS: 8.8140626462379107E-2",1.65 µM
same,potency estimated from few doses,BCR,0.83 µM
same,potency estimated from few doses,EPHA1,0.853 µM
same,potency estimated from few doses,GAK,1.22 µM
same,potency estimated from few doses,JAK2,0.547 µM
same,potency estimated from few doses,RET,0.71 µM
same,potency estimated from few doses,"RIPK2; compound concentrations: 100 nM and 1000 nM (sheet 'Samples'), CATDS: 0.19291932694362501",0.357 µM
same,potency estimated from few doses,RIPK3,2.08 µM
same,potency estimated from few doses,SIK2,1.29 µM
Cc1cc(O)cc(C)c1/C=C/c1cncc(C(N)=O)c1 [GW435821X_KCGS],potency estimated from few doses,ACVR1,0.107 µM
same,potency estimated from few doses,ACVR2B; [1],0.0265 µM
same,potency estimated from few doses,BMPR1A,1.2 µM
same,potency estimated from few doses,CDK6,0.12 µM
same,potency estimated from few doses,MAP2K2,0.179 µM
same,potency estimated from few doses,MAP2K5,2.6 µM
same,potency estimated from few doses,NNT,2.01 µM
same,potency estimated from few doses,NQO1,1.15 µM
same,potency estimated from few doses,PDGFRB,1.57 µM
same,potency estimated from few doses,PRKCI,2.3 µM
same,potency estimated from few doses,PRKCZ,1.47 µM
same,potency estimated from few doses,PTK6,1.46 µM
same,potency estimated from few doses,RIOK2,2.28 µM
same,potency estimated from few doses,RIPK2; [1],0.0967 µM
same,potency estimated from few doses,TESK2,1.25 µM
same,potency estimated from few doses,TNIK,2.4 µM
same,potency estimated from few doses,TP53RK,1.44 µM
